From PubChem BioAssay (EPA / NIEHS) come the findings set out here.

Active and inactive are the calls of the source. The calls were made as follows: active = hit-call score of the fitted dose curve at least 0.9, where 1 is the maximum; inactive = score below 0.9.

The assay in a line: ATG_NFI_CIS: Attagene CIS-FACTORIAL HepG2 Assay for human Nuclear Factor I (NFI) (AID 2282989). The note with it: HepG2 cis-regulatory reporter, NFI response element transcription; actives raise or lower the signal. Here is the method: ATG_CIS is a cell-based, multiplexed-readout assay that uses HepG2, a human liver cell line, with measurements taken at 24 hours after chemical dosing in a 24-well plate.ATG_NFI_CIS is one of 52 assay component(s) measured or calculated from the ATG_CIS assay. It is designed to make measurements of mRNA induction, a form of inducible reporter, as detected with fluorescence intensity signals by Reverse transcription polymerase chain reaction (RT-PCR) and Capillary electrophoresis technology.Data from the assay component ATG_NFI_CIS was analyzed into 1 assay endpoint. This assay endpoint, ATG_NFI_CIS, was analyzed with bidirectional fitting relative to DMSO as the negative control and baseline of activity. Using a type of inducible reporter, measures of mRNA for gain or loss-of-signal activity can be used to understand the reporter gene at the transcription factor-level as they relate to the gene NFIA. Furthermore, this assay endpoint can be referred to as a primary readout, because this assay has produced multiple assay endpoints where this one serves a reporter gene function. To generalize the intended target to other relatable targets, this assay endpoint is annotated to the dna binding intended target family, where the subfamily is nuclear factor I.
Human liver HepG2 cells are transiently transfected with multiple reporter transcription units (MRTUs) in 6-well plates using FuGene 6 reagent (Roche; 3 ml FuGene/1 mg DNA). The MRTU constructs are regulated by a cis-regulating element (promoter). […] A major difference between the CIS and TRANS system is that in CIS activities of endogenous TFs are measured, whereas the TRANS assay evaluates changes in activities of exogenous, chimeric NR-Gal4 proteins. […] At the end of 24 hour incubation, total RNA was isolated using TriZol reagent (Invitrogen). The isolated RNA is then reverse-transcribed using oligo(dT) primer and Mo-MLV reverse transcriptase (Invitrogen) with DNAse I (Ambion) treatment for 30 min. The one-tenth of the produced cDNA was amplified by PCR using Taq DNA polymerase (Invitrogen) and two reporter sequence-specific primers. The PCR products were fluorescently labeled by primer extension with 6-arboxyfluorescein (6-FAM) 5'-labeled reporter sequence-specific primer (2 min at 95 C, 20 s at 68 C and 10 min at 72 C) and these products were digested with 5U of HpaI (New England Biolabs) for 2h at 37 C. The fragments were purified using Qiaquick PCR columns (Qiagen), analyzed on an ABI 3130xL genetic analyzer (Applied Biosystems) with peak positions identified by using a set of X-rhodamine (ROX)-labeled MapMarker1000 molecular weight standards (BioVentures). The raw capillary electrophoresis data was processed using Attagraph software (Attagene).
As for `CCCC(=O)OC(C)(C)Cc1ccccc1`, the compound was classed as inactive.
For the compound `CCCCCC(C)=O`, the result was inactive.
With `CC(=O)NCCO`, the outcome was inactive.
Take `OC[C@H]1O[C@@H]2O[C@H]3[C@H](O)[C@@H](O)[C@@H](O[C@H]4[C@H](O)[C@@H](O)[C@@H](O[C@H]5[C@H](O)[C@@H](O)[C@@H](O[C@H]6[C@H](O)[C@@H](O)[C@@H](O[C@H]7[C@H](O)[C@@H](O)[C@@H](O[C@H]8[C@H](O)[C@@H](O)[C@@H](O[C@H]9[C@H](O)[C@@H](O)[C@@H](O[C@H]1[C@H](O)[C@H]2O)O[C@@H]9CO)O[C@@H]8CO)O[C@@H]7CO)O[C@@H]6CO)O[C@@H]5CO)O[C@@H]4CO)O[C@@H]3CO`: the result was inactive.
For the compound `CC1=C(Br)C(=O)C(Br)=C/C1=C(/c1ccccc1S(=O)(=O)O)c1cc(Br)c(O)c(Br)c1C`, the call was inactive.
In the case of `CCOC(=O)CC(C)O` (stereo not given) it was “inactive”; in that of `CN(C)C(=S)SC(=S)N(C)C`, “inactive”; in that of `NCC1CCCC(CN)C1` (stereo not given), “inactive”.
For `CCCCCCCCCCCCCCCC(=O)OC/C=C(C)/C=C/C=C(C)/C=C/C1=C(C)CCCC1(C)C` the value was “inactive”.
For `CCC(Cl)C(Cl)C(Cl)CC(Cl)C(Cl)C(C)Cl` (stereo not given) the value was “inactive”.
As to `CS(C)=O`, the call was inactive.
Consider `CCCCCCCC(=O)OCCCCCC`, for which the call was inactive.
Turning to `CC(C=O)Cc1ccc(C(C)(C)C)cc1` (stereo not given), the result was inactive.
On to `CN(C)C(=O)Nc1ccc(Oc2ccc(Cl)cc2)cc1`, for which the compound was called inactive.
As to `CCCCCC(=O)CC`, the result was inactive.
For `CCOCCOCCOCC` the value was “inactive”.
As for `C=Cc1ccc(C(C)(C)C)cc1`, the compound was classed as inactive.
As to `CCCC(C)C(O)CC` (stereo not given), the call was inactive.
Take `O=CN1CCOCC1`: the compound was called inactive.
For `CCOc1ccc(NC(=O)CC(C)=O)cc1`, the compound was called inactive.
As for `CC(C)CCCCCCCCCCCCCCC(=O)O`, the outcome was inactive.
Regarding `CC(=O)CC(=O)Nc1ccccc1`, the outcome was inactive.
For `CCCCCCC(O)CCCCCCCCCCC(=O)O` (stereo not given) the value was “inactive”.
For `C1=CC2C3C=CC(C3)C2C1` (stereo not given), the compound was classed as inactive.
In the case of `C=C(C)C(=O)OCCOCCOCCOCCOC(=O)C(=C)C` it was “inactive”.
For `C[C@H](CCC(=O)NCC(=O)O)[C@H]1CC[C@H]2[C@@H]3[C@H](O)C[C@@H]4C[C@H](O)CC[C@]4(C)[C@H]3C[C@H](O)[C@]12C` the value was “inactive”; for `CCCCC(CC)C(=O)OC(C)C` (stereo not given), “inactive”; for `Cc1ccc(OC(=O)c2ccccc2O)cc1`, “inactive”.
As for `O=C(O)c1cc(C(=O)O)cc([N+](=O)[O-])c1`, the outcome was inactive.
As for `CN1CCOCC1`, the compound was classed as inactive.
`C=Cc1ccc(C)cc1`: the compound was classed as inactive.
Turning to `C=C[Si]1(C)O[Si](C)(C=C)O[Si](C)(C=C)O[Si](C)(C=C)O1` (stereo not given), the call was inactive.
For `COc1ccccc1N=Nc1c(S(=O)(=O)O)cc2cc(S(=O)(=O)O)cc(NC(C)=O)c2c1O` the value was “inactive”; for `COC(=O)c1cccnc1`, “inactive”; for `c1ccc2cc(Nc3ccc(Nc4ccc5ccccc5c4)cc3)ccc2c1`, “inactive”.
For `Nc1ccc(N)c2c1C(=O)c1ccccc1C2=O` the value was “inactive”.
As to `C=C(C)C1CC=C(C)C(=O)C1` (stereo not given), the compound was called inactive.
With `CC(C)(CO)[C@@H](O)C(=O)NCCC(=O)O`, the compound was called inactive.
As for `CCOC(=O)CCc1ccccc1`, the outcome was inactive.
As to `CC(=O)C(C)O` (stereo not given), the outcome was inactive.
